According to PubChem BioAssay (EPA / NIEHS):
Inconclusive results are not listed. The source made the active and inactive calls. How the source made its calls, unless noted: active means hit-call score of the fitted dose curve at least 0.9, where 1 is the maximum; inactive means score below 0.9.

Key:
[1] = target: Hepatocyte nuclear factor 4-alpha (Homo sapiens) (UniProt P41235); assay: ATG_HNF4a_TRANS: Attagene TRANS-FACTORIAL HepG2 Assay for human Hepatocyte Nuclear Factor 4 alpha (HNF4a) (AID 2282982; active means hit-call score of the fitted dose curve at least 0.9, where 1 is the maximum); conditions: HepG2 HNF4a transactivation reporter, mRNA readout
Method in brief: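 Activity of an exogenous HNF4a–Gal4 fusion scored as induced GAL4-UAS reporter transcripts after 24 h chemical exposure of transfected human HepG2 cells. Read-out via RT-PCR with 6-FAM labelling and capillary electrophoresis; rise over DMSO baseline.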

[2] = ATG_M_06_TRANS: Attagene TRANS-FACTORIAL HepG2 Assay for M06 Transcription Factor (Internal Marker) (AID 2282983; active means hit-call score of the fitted dose curve at least 0.9, where 1 is the maximum); conditions: HepG2 Attagene TRANS M06 internal marker reporter
Method in brief: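 Human liver HepG2 cells bearing transiently transfected chimeric NR-GAL4 reporter units were treated with chemicals for 24 h. Total RNA was reverse-transcribed, reporter sequences amplified and labelled, then quantified by capillary electrophoresis. Activity was fitted upward relative to DMSO.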

[3] = target: Transcriptional activator Myb (Homo sapiens) (UniProt P10242); assay: ATG_Myb_CIS: Attagene CIS-FACTORIAL HepG2 Assay for human Myeloblastosis (Myb) Proto-Oncogene Transcription Factor (AID 2282986); conditions: HepG2 Attagene CIS-FACTORIAL Myb reporter transcription; actives raise or lower the signal
Method in brief: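 After 24 h of compound dosing, total RNA from transfected HepG2 cells is reverse-transcribed and the reporter sequences amplified, labeled and separated by capillary electrophoresis. Values come from bidirectional fitting against DMSO.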

[4] = ATG_NFI_CIS: Attagene CIS-FACTORIAL HepG2 Assay for human Nuclear Factor I (NFI) (AID 2282989); conditions: HepG2 cis-regulatory reporter, NFI response element transcription; actives raise or lower the signal
Method in brief: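 HepG2, transient MRTU, 24 h exposure; RNA→cDNA→PCR→FAM label→HpaI→CE fluorescence. Bidirectional fit, DMSO = baseline.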

[5] = target: Myc proto-oncogene protein (Homo sapiens) (UniProt P01106); assay: ATG_Myc_CIS: Attagene CIS-FACTORIAL HepG2 Assay for human Myelocytomatosis (Myc) Proto-Oncogene Transcription Factor (AID 2282990); conditions: HepG2, Attagene cis-reporter transcription factor activity; actives raise or lower the signal
Method in brief: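 After 24 h chemical treatment of HepG2 cells carrying multiplexed cis-regulated reporter constructs, reporter transcripts quantified by RT-PCR and capillary electrophoresis of fluorescent fragments. Gain or loss fitted against DMSO baseline.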

[6] = ATG_NF_kB_CIS: Attagene CIS-FACTORIAL HepG2 Assay for human Nuclear Factor Kappa B (NF-kB) (AID 2282991); conditions: HepG2 Attagene cis-factorial NF-kB reporter mRNA; actives raise or lower the signal
Method in brief: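 Fluorescence of labelled RT-PCR products separated by capillary electrophoresis gives reporter mRNA levels from transfected HepG2 cells exposed 24 h; values are fitted in both directions relative to DMSO.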

[7] = ATG_NRF2_ARE_CIS: Attagene CIS-FACTORIAL HepG2 Assay for human Nuclear Factor Erythroid 2 Related Factor 2 (NFR2) response to Antioxidant Response Elements (ARE) (AID 2282992); conditions: HepG2 Attagene ARE/NRF2 reporter, transcription factor activity; actives raise or lower the signal
Method in brief: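 Endogenous transcription factor activity read out as reporter transcript levels (RT-PCR plus capillary electrophoresis, fluorescence) in transiently transfected HepG2 cells. Measured at 24 h after dosing; gain or loss of signal fitted versus DMSO.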

[8] = ATG_Oct_MLP_CIS: Attagene CIS-FACTORIAL HepG2 Assay for human Octamer-Binding Transcription Factor (Oct) (AID 2282993); conditions: HepG2 Attagene cis-factorial Oct reporter, mRNA; actives raise or lower the signal
Method in brief: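 Multiplexed cis-reporter assay in human liver HepG2 cells, 24 h incubation. Reporter RNA amplified and labelled, then resolved by capillary electrophoresis; DMSO serves as negative control and baseline.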

[9] = BSK_3C_TissueFactor: BioMAP Diversity Plus: 3C Assay for Tissue Factor Biomarker Activity (AID 2282997); conditions: BioMAP 3C HUVEC, tissue factor biomarker readout; actives raise or lower the signal
Method in brief: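 Cells used were primary human umbilical vein endothelial cells. They were dosed with chemical, and after 24 h Tissue Factor was quantified by ELISA. Curves were fitted bidirectionally with DMSO as baseline.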

[10] = BSK_3C_uPAR: BioMAP Diversity Plus: 3C Assay for Urokinase-type plasminogen activator receptor (uPAR) Biomarker Activity (AID 2282998); conditions: BioMAP 3C HUVEC, uPAR biomarker ELISA; actives raise or lower the signal
Method in brief: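 Dose primary human umbilical vein endothelial cells, incubate 24 h, measure cell-surface uPAR by ELISA, then fit the signal in both directions against the DMSO negative control.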

[11] = BSK_4H_Eotaxin3: BioMAP Diversity Plus: 4H Assay for Eotaxin 3 Biomarker Activity (AID 2283000); conditions: primary human endothelial cells (HUVEC); actives raise or lower the signal;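 further: CCL26 protein level quantified by ELISA in parallel with SRB cytotoxicity check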
Method in brief: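 Endothelial primary cells (human umbilical vein) exposed to compound for 24 h. ELISA detection of Eotaxin-3.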

[12] = target: human Peroxisome Proliferator-activated Receptor alpha (PPARa), PPARA (gene 5465) (UniProt Q07869); assay: ATG_PPARa_TRANS: Attagene TRANS-FACTORIAL HepG2 Assay for human Peroxisome Proliferator-activated Receptor alpha (PPARa) (AID 2283001; active means hit-call score of the fitted dose curve at least 0.9, where 1 is the maximum)
Method in brief: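 Reporter transcripts quantified by RT-PCR plus capillary electrophoresis after 24 h treatment, fitted upward relative to DMSO. Cells: human HepG2 transiently carrying multiple GAL4-UAS reporter units driven by NR-Gal4 chimeras.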

[13] = target: human Peroxisome Proliferator-activated Receptor delta (PPARd), PPARD (gene 5467) (UniProt Q03181); assay: ATG_PPARd_TRANS: Attagene TRANS-FACTORIAL HepG2 Assay for human Peroxisome Proliferator-activated Receptor delta (PPARd) (AID 2283002; active means hit-call score of the fitted dose curve at least 0.9, where 1 is the maximum)
Method in brief: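 Read-out is induced reporter mRNA, quantified by RT-PCR with fluorescent labelling and capillary electrophoresis after 24 h dosing. Cells are HepG2 transiently carrying multiple GAL4-UAS reporter units driven by exogenous NR-GAL4 chimeras; DMSO serves as baseline.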

[14] = read-out: Intercellular Adhesion Molecule 1 (ICAM1), ICAM1 (gene 3383); assay: BSK_3C_ICAM1: BioMAP Diversity Plus: 3C Assay for Intercellular Adhesion Molecule 1 (ICAM1) Biomarker Activity (AID 2283003); conditions: primary human endothelial cells (HUVEC); actives raise or lower the signal
Method in brief: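 ELISA readout of ICAM1 in human umbilical vein endothelial cells in the 3C system, taken 24 h post-dose. Gain or loss of signal versus DMSO was fitted in both directions, with SRB total-protein staining run in parallel.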

[15] = target: Nuclear respiratory factor 1 (Homo sapiens) (UniProt Q16656); assay: ATG_NRF1_CIS: Attagene CIS-FACTORIAL HepG2 Assay for human Nuclear Respiratory Factor 1 (NRF1) Orphan Gene (AID 2282987); conditions: HepG2 NRF1 cis-element reporter, Attagene multiplex; actives raise or lower the signal
Method in brief: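 Measured: fluorescent reporter-specific RT-PCR products from transfected HepG2 cells, separated by capillary electrophoresis. Exposure lasted 24 h. Analysis used bidirectional curve fitting with DMSO as negative control.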

[16] = target: Cellular tumor antigen p53 (Homo sapiens) (UniProt P04637); assay: ATG_p53_CIS: Attagene CIS-FACTORIAL HepG2 Assay for human p53 Transcription Factor (AID 2282994); conditions: HepG2 p53 cis-element reporter, Attagene mRNA; actives raise or lower the signal
Method in brief: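 Endogenous p53 activity read in transiently transfected HepG2 from a cis-element-driven reporter transcript after 24 h exposure. RNA reverse-transcribed, PCR-amplified, fluorescently labelled and sized by capillary electrophoresis; gain or loss fitted against DMSO baseline.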

[17] = ATG_M_32_TRANS: Attagene TRANS-FACTORIAL HepG2 Assay for M32 Transcription Factor (Internal Marker) (AID 2282984; active means hit-call score of the fitted dose curve at least 0.9, where 1 is the maximum;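 further: transcript level of a background control reporter unit measured by RT-PCR and capillary electrophoresis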); conditions: HepG2 Attagene TRANS M32 internal marker reporter
Method in brief: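 Internal background reporter in transfected HepG2: after 24 h chemical exposure, RNA reverse-transcribed, reporter cDNA amplified, fluorescently labelled and HpaI-cut, then sized by capillary electrophoresis. Gain of signal fitted against DMSO control.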

[18] = target: Nuclear receptor subfamily 4 group A member 2 (Homo sapiens) (UniProt P43354); assay: ATG_NURR1_TRANS: Attagene TRANS-FACTORIAL HepG2 Assay for human Nuclear Receptor Related Protein 1 (NURR1) (AID 2282985; active means hit-call score of the fitted dose curve at least 0.9, where 1 is the maximum); conditions: HepG2 Attagene TRANS reporter, mRNA readout
Method in brief: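 Reporter transcript induction, measured by RT-PCR with fluorescent labelling, HpaI digestion and capillary electrophoresis, after 24 hr dosing of human HepG2 cells transiently expressing an exogenous NR-Gal4 fusion with GAL4-UAS-driven reporters; DMSO as baseline.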

[19] = BSK_3C_VCAM1: BioMAP Diversity Plus: 3C Assay for Vascular cell adhesion molecule 1 (VCAM1) Biomarker Activity (AID 2282999); conditions: BioMAP 3C HUVEC, VCAM1 ELISA, cytokine-stimulated; actives raise or lower the signal
Method in brief: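 Activity fitted in both directions relative to DMSO, with ELISA measurement of the surface marker on primary HUVEC (3C) at 24 h post-treatment; parallel SRB staining (0.1% SRB, TCA-fixed, 560 nm) flagged overt cytotoxicity.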

Measured: AC50

Chain of human Peroxisome Proliferator-activated Receptor delta (PPARd), PPARD (gene 5467) (Q03181 whole entry, looked up, the tested form may be a part): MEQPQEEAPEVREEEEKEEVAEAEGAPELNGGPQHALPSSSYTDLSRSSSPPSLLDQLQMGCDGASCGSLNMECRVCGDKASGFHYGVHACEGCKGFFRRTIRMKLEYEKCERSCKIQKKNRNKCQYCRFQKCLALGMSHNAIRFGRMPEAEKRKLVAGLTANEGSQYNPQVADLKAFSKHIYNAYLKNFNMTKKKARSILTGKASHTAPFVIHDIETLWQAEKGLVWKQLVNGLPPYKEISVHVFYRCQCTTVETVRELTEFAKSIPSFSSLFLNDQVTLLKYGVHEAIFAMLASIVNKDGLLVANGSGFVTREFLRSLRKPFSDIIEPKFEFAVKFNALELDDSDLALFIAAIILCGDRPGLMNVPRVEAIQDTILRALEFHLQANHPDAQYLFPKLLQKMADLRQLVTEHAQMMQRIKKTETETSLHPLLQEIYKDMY
Chain of human Peroxisome Proliferator-activated Receptor alpha (PPARa), PPARA (gene 5465) (Q07869 whole entry, looked up, the tested form may be a part): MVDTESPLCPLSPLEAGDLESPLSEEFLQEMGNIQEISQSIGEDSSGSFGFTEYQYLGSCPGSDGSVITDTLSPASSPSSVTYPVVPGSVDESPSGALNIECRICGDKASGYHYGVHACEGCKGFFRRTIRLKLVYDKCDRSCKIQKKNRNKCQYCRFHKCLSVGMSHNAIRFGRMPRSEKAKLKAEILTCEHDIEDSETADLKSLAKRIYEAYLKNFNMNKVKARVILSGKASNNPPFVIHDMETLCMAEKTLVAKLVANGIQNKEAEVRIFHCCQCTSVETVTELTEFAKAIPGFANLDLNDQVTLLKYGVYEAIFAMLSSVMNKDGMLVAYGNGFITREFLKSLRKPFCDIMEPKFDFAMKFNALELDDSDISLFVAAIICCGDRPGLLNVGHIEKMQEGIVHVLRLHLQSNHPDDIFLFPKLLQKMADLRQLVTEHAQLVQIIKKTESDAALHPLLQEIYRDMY
Chain of Transcriptional activator Myb (Homo sapiens) (P10242 whole entry, looked up): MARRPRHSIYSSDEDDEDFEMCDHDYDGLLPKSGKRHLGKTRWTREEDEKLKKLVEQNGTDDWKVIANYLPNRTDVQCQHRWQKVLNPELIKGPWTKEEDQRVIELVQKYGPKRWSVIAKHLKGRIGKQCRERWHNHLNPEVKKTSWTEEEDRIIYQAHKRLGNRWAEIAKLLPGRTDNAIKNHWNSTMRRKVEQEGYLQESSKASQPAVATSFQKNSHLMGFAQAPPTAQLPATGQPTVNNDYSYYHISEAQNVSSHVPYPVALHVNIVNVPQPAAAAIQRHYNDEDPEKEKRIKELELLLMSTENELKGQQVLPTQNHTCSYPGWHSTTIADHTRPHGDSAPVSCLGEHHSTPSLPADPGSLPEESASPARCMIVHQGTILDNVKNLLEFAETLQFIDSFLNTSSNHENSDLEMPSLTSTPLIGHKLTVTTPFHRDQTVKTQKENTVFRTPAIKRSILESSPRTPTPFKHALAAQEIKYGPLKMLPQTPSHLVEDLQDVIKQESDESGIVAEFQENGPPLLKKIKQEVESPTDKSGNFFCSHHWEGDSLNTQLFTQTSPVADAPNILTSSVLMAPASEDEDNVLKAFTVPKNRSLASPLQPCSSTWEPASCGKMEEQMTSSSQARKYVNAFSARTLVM
Chain of Hepatocyte nuclear factor 4-alpha (Homo sapiens) (P41235 whole entry, looked up, the tested form may be a part): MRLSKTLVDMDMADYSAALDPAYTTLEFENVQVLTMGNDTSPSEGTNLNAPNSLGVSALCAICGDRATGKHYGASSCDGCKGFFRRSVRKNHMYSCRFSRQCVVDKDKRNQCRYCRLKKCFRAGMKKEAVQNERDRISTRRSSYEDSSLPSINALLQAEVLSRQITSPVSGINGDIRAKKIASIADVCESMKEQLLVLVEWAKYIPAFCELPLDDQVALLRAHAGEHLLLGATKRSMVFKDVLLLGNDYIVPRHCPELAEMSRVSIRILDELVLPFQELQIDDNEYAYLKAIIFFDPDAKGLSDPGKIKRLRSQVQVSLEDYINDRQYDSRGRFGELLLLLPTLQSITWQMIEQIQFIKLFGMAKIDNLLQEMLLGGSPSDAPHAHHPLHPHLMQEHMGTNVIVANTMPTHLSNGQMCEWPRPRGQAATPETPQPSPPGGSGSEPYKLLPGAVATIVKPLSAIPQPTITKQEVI
Chain of Nuclear respiratory factor 1 (Homo sapiens) (Q16656 whole entry, looked up): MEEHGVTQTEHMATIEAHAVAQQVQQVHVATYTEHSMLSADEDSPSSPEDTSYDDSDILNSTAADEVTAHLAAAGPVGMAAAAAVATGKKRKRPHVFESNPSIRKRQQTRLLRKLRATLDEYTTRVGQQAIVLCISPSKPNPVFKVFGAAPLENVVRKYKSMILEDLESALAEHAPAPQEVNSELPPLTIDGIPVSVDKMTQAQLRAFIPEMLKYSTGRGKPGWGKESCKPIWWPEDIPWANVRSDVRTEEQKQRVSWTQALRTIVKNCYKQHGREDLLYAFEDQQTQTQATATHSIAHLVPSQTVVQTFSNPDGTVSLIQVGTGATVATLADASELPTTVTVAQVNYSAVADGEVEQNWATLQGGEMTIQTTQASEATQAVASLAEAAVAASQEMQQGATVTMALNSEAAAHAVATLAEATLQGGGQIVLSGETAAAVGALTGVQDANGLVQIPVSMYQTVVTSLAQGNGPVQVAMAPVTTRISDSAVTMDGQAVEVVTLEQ
Chain of Cellular tumor antigen p53 (Homo sapiens) (P04637 whole entry, looked up): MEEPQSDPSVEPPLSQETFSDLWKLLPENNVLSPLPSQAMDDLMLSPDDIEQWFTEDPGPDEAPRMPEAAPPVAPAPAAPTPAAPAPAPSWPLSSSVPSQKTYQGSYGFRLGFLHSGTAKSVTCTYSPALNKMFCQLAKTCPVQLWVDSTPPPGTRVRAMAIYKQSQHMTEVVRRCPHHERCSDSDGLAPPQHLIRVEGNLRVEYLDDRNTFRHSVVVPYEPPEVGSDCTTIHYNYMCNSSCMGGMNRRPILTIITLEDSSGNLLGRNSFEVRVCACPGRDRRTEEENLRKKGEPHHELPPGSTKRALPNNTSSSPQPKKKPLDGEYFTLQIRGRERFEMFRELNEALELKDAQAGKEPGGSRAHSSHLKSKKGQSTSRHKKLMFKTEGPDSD
Chain of Nuclear receptor subfamily 4 group A member 2 (Homo sapiens) (P43354 whole entry, looked up, the tested form may be a part): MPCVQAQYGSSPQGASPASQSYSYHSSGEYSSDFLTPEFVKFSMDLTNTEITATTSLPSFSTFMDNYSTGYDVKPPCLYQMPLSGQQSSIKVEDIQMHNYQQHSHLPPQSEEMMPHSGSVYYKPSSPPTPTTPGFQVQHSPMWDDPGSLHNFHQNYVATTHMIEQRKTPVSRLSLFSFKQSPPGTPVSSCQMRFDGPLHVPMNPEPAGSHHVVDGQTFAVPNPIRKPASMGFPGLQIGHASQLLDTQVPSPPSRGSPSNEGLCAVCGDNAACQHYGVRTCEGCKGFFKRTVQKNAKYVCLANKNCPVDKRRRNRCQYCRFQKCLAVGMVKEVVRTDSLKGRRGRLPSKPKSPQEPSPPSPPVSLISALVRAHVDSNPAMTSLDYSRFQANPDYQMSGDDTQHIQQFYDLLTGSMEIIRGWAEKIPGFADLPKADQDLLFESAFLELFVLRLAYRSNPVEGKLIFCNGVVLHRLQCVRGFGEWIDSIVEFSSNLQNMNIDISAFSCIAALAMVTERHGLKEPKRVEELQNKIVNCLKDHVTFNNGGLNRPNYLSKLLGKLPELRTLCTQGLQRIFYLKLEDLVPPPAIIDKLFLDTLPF
Chain of Myc proto-oncogene protein (Homo sapiens) (P01106 whole entry, looked up, the tested form may be a part): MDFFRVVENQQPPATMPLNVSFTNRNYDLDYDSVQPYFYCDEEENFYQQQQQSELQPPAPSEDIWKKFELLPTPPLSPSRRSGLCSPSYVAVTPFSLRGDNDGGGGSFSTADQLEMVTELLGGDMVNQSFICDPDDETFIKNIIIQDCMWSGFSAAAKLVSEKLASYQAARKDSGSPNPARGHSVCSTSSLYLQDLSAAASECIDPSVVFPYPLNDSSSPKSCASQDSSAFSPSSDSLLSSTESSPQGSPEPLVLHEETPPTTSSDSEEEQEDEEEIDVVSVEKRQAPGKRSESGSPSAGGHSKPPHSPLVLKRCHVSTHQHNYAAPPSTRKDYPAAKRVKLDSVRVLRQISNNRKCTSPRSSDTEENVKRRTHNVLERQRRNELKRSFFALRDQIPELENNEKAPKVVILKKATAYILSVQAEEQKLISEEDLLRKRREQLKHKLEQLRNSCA

Clc1cccc(Cl)c1Cl
not listed: [15] | [16] | [17] | [18] | [19]
inactive: all other assays above

O=C(O)COc1ccc(Cl)cc1
not listed: [9] | [10] | [11] | [14] | [17] | [18] | [19]
inactive: all other assays above

CN(C1CCCCC1)C1CCCCC1
active: [7] 61.1 µM
inactive: [1] | [2] | [3] | [15] | [4] | [5] | [8]

CCCCOP(=O)(CCCC)OCCCC
not listed: [9] | [10] | [11] | [12] | [14] | [17] | [18] | [19]
inactive: all other assays above

Cc1cccc(N=Nc2ccc(N(C)C)cc2)c1
inactive: [1] | [2] | [3] | [15] | [4] | [8] | [16] | [12]
active: [7] 5.01 µM

N#CS
inactive: [1] | [2] | [3] | [4] | [5] | [7] | [8] | [16] | [13]

C[N+](C)(C)Cc1ccccc1
inactive: [1] | [17] | [3] | [4] | [5] | [7] | [8] | [12]

CN(C)CCN(C)C
inactive: [1] | [18] | [3] | [4] | [5] | [6] | [7] | [8] | [12] | [13]

C=C(C)C(=O)OCCCCOC(=O)C(=C)C
inactive: [1] | [18] | [3] | [15] | [4] | [5] | [8]
active: [7] 48.3 µM

CC(c1ccc(O)cc1)c1ccc(O)cc1
active: [8] 120 µM
inactive: [1] | [17] | [18] | [3] | [15] | [4] | [16] | [12]

c1csc(-c2ccc(-c3cccs3)s2)c1
active: [18] 3.59 µM | [7] 1.22 µM | [8] 1.62 µM
not listed: [2] | [9] | [10] | [11] | [14] | [19]
inactive: all other assays above

CC(C)(COCC1CO1)COCC1CO1 (configuration not stated)
active: [7] 49.8 µM | [9] 3.97 µM
not listed: [2] | [12] | [18]
inactive: all other assays above
